Results published in PubChem BioAssay AID1445 (SRMLSC, 2008).
Screen size: about 220,000 compounds; about 910 (0.41%) were called active.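 How the source made its calls: active means primary inhibition above the hit cutoff, then over 50% inhibition at one or more dose response concentrations (cut at about 23% in these data, passing the limit was not always enough); inconclusive means conflicting primary data, or primary hits not chosen for dose response; inactive means low primary inhibition, or under 50% at every dose.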 The sample as a whole holds a higher share of actives than the screen did. Potency and affinity values are given separately.

molecular target: Aminopeptidase N (Plasmodium falciparum (isolate 3D7)) (UniProt O96935); assay: P. falciparum M1AAP inhibitors, biochemical, fluorogenic H-Leu-NHMec substrate, 1536-well (AID 1445); settings: recombinant M1AAP, H-Leu-NHMec fluorogenic kinetic assay; at 30 µM, active compounds read high unless noted;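 further: plate controls were DMSO full reaction for no effect and no enzyme background for full effect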
Sequence (O96935 whole entry, looked up): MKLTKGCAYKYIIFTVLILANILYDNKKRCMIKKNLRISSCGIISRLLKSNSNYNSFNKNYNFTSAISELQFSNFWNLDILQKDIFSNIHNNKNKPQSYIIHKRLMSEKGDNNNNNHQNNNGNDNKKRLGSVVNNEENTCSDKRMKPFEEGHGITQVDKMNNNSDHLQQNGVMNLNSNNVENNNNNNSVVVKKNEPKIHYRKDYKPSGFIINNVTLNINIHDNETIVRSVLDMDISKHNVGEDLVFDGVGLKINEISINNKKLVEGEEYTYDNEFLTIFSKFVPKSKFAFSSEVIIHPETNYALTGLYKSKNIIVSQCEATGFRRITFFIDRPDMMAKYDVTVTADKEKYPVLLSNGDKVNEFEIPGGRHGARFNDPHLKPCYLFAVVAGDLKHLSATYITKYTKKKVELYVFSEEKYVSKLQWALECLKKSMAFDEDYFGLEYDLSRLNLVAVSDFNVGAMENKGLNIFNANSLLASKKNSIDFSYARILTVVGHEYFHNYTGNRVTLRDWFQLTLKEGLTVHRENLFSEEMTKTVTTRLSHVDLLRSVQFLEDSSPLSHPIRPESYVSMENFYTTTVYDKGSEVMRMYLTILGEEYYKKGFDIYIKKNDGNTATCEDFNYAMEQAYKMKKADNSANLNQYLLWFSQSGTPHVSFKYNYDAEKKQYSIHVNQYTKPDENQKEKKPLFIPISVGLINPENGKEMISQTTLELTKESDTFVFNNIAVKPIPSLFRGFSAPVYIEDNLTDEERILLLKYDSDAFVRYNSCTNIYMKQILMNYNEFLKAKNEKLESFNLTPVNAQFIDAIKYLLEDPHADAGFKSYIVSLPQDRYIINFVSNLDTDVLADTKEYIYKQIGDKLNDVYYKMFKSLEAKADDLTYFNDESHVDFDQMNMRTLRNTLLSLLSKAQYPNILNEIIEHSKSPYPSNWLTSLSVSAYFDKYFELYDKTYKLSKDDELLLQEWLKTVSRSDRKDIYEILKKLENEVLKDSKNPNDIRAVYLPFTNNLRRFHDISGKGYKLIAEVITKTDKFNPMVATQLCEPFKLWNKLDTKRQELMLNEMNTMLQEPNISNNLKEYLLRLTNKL

inhibition, inactive:
N=c1c(C(=O)NC2CCCC2)cc2c(=O)n3ccccc3nc2n1CCN1CCOCC1 12.5%, CCOC(=O)C1CCCN(C(=O)c2cc(-c3ccc(F)cc3)nc3ccccc23)C1 (stereo not given) 0.66%, CCOC(=O)CSc1nc2cc(C(=O)NCc3ccco3)ccc2c(=O)n1-c1ccc(F)cc1 4.72%, O=c1[nH]c2sc3c(c2c2nncn12)CCCC3 2.29%, O=C(O)c1c2c(nc3ccc(S(=O)(=O)N4CCC(C(=O)NC5CCCCCC5)CC4)cc13)CCCC2 23.1%, NC(=S)N/N=C/c1ccc(-c2ccc([N+](=O)[O-])cc2)o1 -0.83%, O=C(NCc1cccnc1)c1cc([N+](=O)[O-])ccc1N1CCOCC1 4.23%, O=C(NCc1ccccn1)C(=O)NCc1ccccn1 5.31%, Cc1ccc(-c2nc(SCC(=O)NCCN3C(=O)CSC3=O)[nH]c2-c2ccc(C)cc2)cc1 -5.28%, COc1ccc(-c2cc(=O)c3c(O)c(OC)c(O)cc3o2)cc1 17%, O=S(=O)(Nc1ccc2c(c1)OCCO2)c1cccs1 -2.25%, CCc1ccc(OCC(=O)NC(NC(=S)Nc2ccc(C)cc2C)C(Cl)(Cl)Cl)cc1 (stereo not given) 1.79%, CCS(=O)(=O)N1CCCC(C(=O)NCc2ccc3c(c2)OCO3)C1 (stereo not given) 1.85%, O=C(CO/N=C/c1c(Cl)cccc1Cl)NNC(=O)c1cccc(Cl)c1 0.37%, O=S(=O)(Nc1ccc(-c2nc3cccnc3s2)cc1)c1ccc(Cl)s1 13.1%, COc1cc(CCC(=O)OCC(=O)Nc2ccccc2C(C)C)cc(OC)c1OC -3.32%, COCc1cc(C)nc(OCC(=O)N/N=C\c2cc(C)n(-c3cccc(C(F)(F)F)c3)c2C)c1C#N 6.82%, O=C(NCCCc1ccccc1)c1cc([N+](=O)[O-])ccc1Cl 3.08%, CCOC(=O)CNc1nc(Cl)nc(NC(C)(C)C)n1 5.43%, CCOc1ccc(C(=O)N(CN2CCCC2=O)c2ccccc2)cc1 2.27%, CCOC(=O)N(CC)OC(=O)Nc1ccc(Cl)cc1 2.39%, CCCCn1c(N)c(S(=O)(=O)c2ccc(C)cc2)c2nc3ccccc3nc21 12.5%, CCOc1cc(/C=C2\SC(=S)N(Nc3ccccc3)C2=O)ccc1O 14.7%, COc1ccc(NS(=O)(=O)c2cccc(C(=O)N/N=C/c3ccc(O)cc3)c2)cc1 7.62%, Cc1cccc(-c2cc3nc4c(c(NCc5ccco5)n3n2)CCCC4)c1 -3.49%, CCOC(=O)Cc1cc(=O)n2[nH]c(C(C)(C)C)cc2n1 4.13%, COc1cc(/C=N\NC(=O)c2sc(N)nc2C)cc(OC)c1OC 8.26%, Cc1ncc(CO)c(/C=N/NC(=O)c2ccc(O)cc2)c1O 7.46%, CCCCNC(=O)C1CCN(S(=O)(=O)c2cnc[nH]2)CC1 14.7%, COCCNc1oc(-c2ccccc2Cl)nc1C#N 10.4%, Cc1cc(C)c2c(-n3cccc3)c(C(=O)O)sc2n1 12.2%, COc1cc(C(=O)OCC(=O)NCc2ccco2)cc(OC)c1OC 7.63%, Cc1nnc2n1NC(c1ccc(Cl)cc1)C(C(=O)N(C)C1CCCCC1)S2 (stereo not given) 14.7%, Cc1ccc(N=Nc2c(C)[nH]n(-c3ccccc3)c2=O)c(C)c1 3.7%, COc1cc(/C=N/Nc2nc3ccccc3s2)cc([N+](=O)[O-])c1O 32.1%, Cc1ccc(NC(=O)CN2C(=O)S/C(=C\c3ccc(-c4cccc(C(=O)O)c4C)o3)C2=O)cc1C 8.24%, CC(C)NCc1c(O)c(Br)cc2oc3c(c12)CCCC3 9.95%, COCCCNC(=O)c1cc2c(=O)n3cccc(C)c3nc2n(C(C)C)c1=N 21.8%, Cc1cc(S(=O)(=O)Nc2cccc(Cl)c2)c(C)s1 7.05%, CC(C)c1ccccc1NC(=O)CNCCc1ccc(C(F)(F)F)cc1 4.1%, C=CCN1C(=O)/C(=c2\sc3nc(=O)c(Cc4ccc(OC)c(OC)c4)nn3c2=O)c2ccccc21 11.6%, COc1ccc(NC(=O)C23CC4CC(C2)CC(c2ccccc2)(C4)C3)c(OC)c1 -2.32%, Cc1csc(Nc2ccccc2)[n+]1C -12.3%, CCN(CC)CCN(C(=O)c1ccc(S(=O)(=O)N2CCCCC2)cc1)c1nc2cc3c(cc2s1)OCO3 -2.92%, CCc1ccc(C(=O)CN2C(=O)NC(C)(CCc3ccccc3)C2=O)cc1 (stereo not given) 0.01%, COc1ccc(OC)c(C2CC(c3c(-c4ccccc4)c4cc(Cl)ccc4[nH]c3=O)=NN2S(C)(=O)=O)c1 (stereo not given) 6.89%, COc1ccc(/C=N/NC(=O)c2[nH]c3ccc(Br)cc3c2-c2ccccc2)cc1 2.81%, CCn1c2ccccc2c2nnc(SCC(=O)Nc3c(C)n(C)n(-c4ccccc4)c3=O)nc21 0.94%, Cc1cccc(NC(=O)N(Cc2cc3cc(C)cc(C)c3[nH]c2=O)CC2COCCO2)c1 (stereo not given) 2.91%, Cc1ccc(OCc2ccc(C(=O)Nc3nc4ccccc4n3Cc3ccccc3)o2)c([N+](=O)[O-])c1 4.13%, CN1CCc2c(sc3c2C(=O)NC(c2cccs2)N3)C1 (stereo not given) 11.5%, Cc1ccc(COc2ccccc2-c2cc(C(=O)N/N=C/c3cccnc3)[nH]n2)cc1 4.58%, O=C(Nc1cccc2oc(=O)ccc12)c1ccc([N+](=O)[O-])cc1[N+](=O)[O-] 8.2%, CSc1n[nH]c(NC(C)=O)n1 2.22%, Cc1ccc(-c2n[nH]c(=O)c3ccccc23)cc1N 12.6%, Cc1ccc(C(C(=O)NC2CCCCC2)N(C(=O)c2csnn2)C2CC2)o1 (stereo not given) 9.01%, CC(c1ccccc1)N1C(=O)/C(=C/c2ccncc2)SC1=S (stereo not given) -2.44%, CC(C)N(C(=O)CSc1nnc(Cc2ccc3c(c2)OCO3)n1C)C(C)C -1.85%, CC(C)CNC(=O)C(=O)NN=C1CCCCCC1 2.51%, CCCn1c(CNc2ccccc2O)nc2ccccc21 0.88%
